# Among all 1,200 compounds or so, about 360 (30%) were called active. The list is a sample of the results. Potency and affinity values are given separately. Unmarked numbers belong to inactive results. No rule for the calls is given here.
# Experiment: antibacterial activity by ATP level – BacTiter-Glo luminescence, cherry-picked samples, counter-screen, dose response (AID 504843);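 also: growth measured after 8 h incubation at 30 °C; 0% = median of sample compound wells and -100% = antibiotic control wells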
# Settings: bacterial growth; series mostly up to 15 µM; activity change, negative = inhibition: at the top concentration
row,Compound,"activity change, negative = inhibition"
1,CC(C)c1cc(C(N)=O)c(NC(=O)c2cccc(COc3ccc(Cl)cc3)c2)s1,-11%
2,CC(=O)N1c2ccc(S(=O)(=O)N3CCC(C(=O)N4CCN(c5ccccc5F)CC4)CC3)cc2CC1C (stereo not given),9.5%
3,O=C(CSc1nc2ccccc2c(=O)[nH]1)N1CCN(c2ccccc2F)CC1,-12.6%
4,CC(C)c1ccc(C2C(C#N)=C(N)Oc3c2oc(CO)cc3=O)cc1 (stereo not given),-2.52%
5,COC(=O)COc1ccc(-n2cnnn2)cc1,-3.54%
6,Cc1cccc(N(CC(=O)Nc2cccnc2)S(C)(=O)=O)c1,-4.93%
7,O=C(Nc1c2c(nn1-c1ccccc1)CS(=O)(=O)C2)c1cccs1,6.9%
8,COc1ccc(-c2nc3ccccc3o2)cc1NC(=O)c1ccc(Br)o1,7.17%
9,O=C(NNC(=S)Nc1cccc(Cl)c1)c1ccccc1OC(F)F,-4.26%
10,CC1CC(OC(=O)C(O)c2ccccc2)CC(C)(C)N1C (stereo not given),4.13%
11,NC(=O)NC(=O)CSc1nc2sc(-c3ccccc3)cc2c(=O)n1-c1ccccc1,12%
12,CCOc1ccc(-n2c(SCC(=O)O)nc3sc4c(c3c2=O)CCCC4)cc1,-11.9%
13,CCNc1nc(NC(C)(C)C)nc(N(CC)n2cnnc2)n1,-9.55%
14,O=C(NCC1CCCO1)C1CCCN(S(=O)(=O)c2ccc(F)cc2)C1 (stereo not given),1.36%
15,CCCCS(=O)(=O)N1CCCC(C(=O)Oc2ccc(Cl)cc2)C1 (stereo not given),11.8%
16,COc1ccccc1C(C[N+](=O)[O-])c1c[nH]c2ccccc12 (stereo not given),-32.1%
17,CCOC(=O)[C@H]1[C@H]2COc3ccc(Cl)cc3[C@@H]2N2C(=O)[C@H](C)NC(=O)[C@@]12C,15.9%
18,O=C(c1ccc(-n2cncn2)c([N+](=O)[O-])c1)N1CCN(S(=O)(=O)c2ccc(Br)cc2)CC1,2.46%
19,Cc1cc(C(=O)c2ccccc2)c(NC(=O)CCl)s1,6.72%
20,CCCC(C(=O)NNC(=O)c1cc(C)oc1C)c1ccccc1 (stereo not given),15.9%
21,O=C(O)c1ccc(/C=C2\SC(=Nc3ccccc3)N(c3ccccc3)C2=O)cc1,-11.6%
22,CCC1CCCCN1CCNC(=O)CNS(=O)(=O)c1ccc2nc(C)sc2c1 (stereo not given),8.77%
23,Cc1ccccc1NC(=O)NCCN1C(=O)C2C3C=CC(C3)C2C1=O (stereo not given),-0.572%
24,CCOc1ccc(NC(=O)CN2C(=O)/C(=C3\SC(=S)N(C4CCS(=O)(=O)C4)C3=O)c3ccccc32)cc1 (stereo not given),12.8%
25,COc1ccc(C(=O)Nc2cnn(Cc3ccc(Cl)cc3)c2)cc1OC,5.42%
26,COc1cc(C(=O)Oc2cc(C)cc(C)c2)cc(OC)c1OC,10.3%
27,CCOC(=O)CC(NC(=O)c1cccc2c1C(=O)N(Cc1cccnc1)C2)c1ccc(OCC)c(OC)c1 (stereo not given),13.7%

row,Compound,"activity change, negative = inhibition"
1,CCc1ccc(C(C(=O)NC2CCCC2)N(CCOC)C(=O)CCC(=O)Nc2cc(C)on2)cc1 (stereo not given),-13.1%
2,CCCCCCCCCCCCN1[C@@H](CC(=O)O)c2cc(C(F)(F)F)ccc2S1(=O)=O,1.32%
3,Cc1c(OCC(=O)NCCCN2CCOCC2)ccc2c1oc(=O)c1ccccc12,-18.3%
4,O=C(NCCCN1CCOCC1)c1cc2cc(Br)ccc2oc1=O,6.15%
5,COc1cccc(C2CC(c3cccc(OC)c3)n3nc(N)nc3N2)c1 (stereo not given),-15%
6,CC(=O)c1ccc(NC(=S)NC(C)c2ccc(Cl)cc2Cl)cc1 (stereo not given),17.5%
7,Cc1ccc(NC(=O)C(c2ccc(Cl)cc2)N2CCCCC2)cc1 (stereo not given),0.88%
8,CCc1ncc(C)nc1CC,-1.22%
9,CN1CCN(C(=S)c2cn(Cc3ccc(Br)cc3)c3ccccc23)CC1,9.12%
10,Cc1nn(-c2ccccc2)c(Cl)c1/C=N/NC(=O)c1ccn[nH]1,-23.5%
11,Cc1nn(-c2ccccc2)c(Cl)c1/C=C(\CC(=O)O)c1nc2ccccc2s1,-4.76%
12,COc1ccc(C(=O)NCC(=O)N/N=C/C(C)=C/c2ccco2)cc1OC,-5.85%
13,N/C(=N\OS(=O)(=O)c1ccccc1)c1cccnc1,0.119%
14,CC(Sc1nc2ccccc2c(=O)n1C)C(=O)NC1CCCCC1C (stereo not given),-0.837%
15,O=C(NCc1cccs1)c1cccnc1C(=O)O,12.1%
16,CCOCCCNS(=O)(=O)c1ccc(Br)cc1,11.4%
17,O=C1OCCN1C(=O)[C@H]1[C@H](c2ccc(Cl)cc2)C(c2ccccc2)=NN1c1ccccc1,2.81%
18,COc1ccc(N2CCN(C(=O)C3CCCN(S(=O)(=O)c4cccc5cccnc45)C3)CC2)cc1 (stereo not given),-8.76%
19,O=C(Nc1ccc2c(c1)OCCO2)N1CCN(c2ccc(F)cc2)CC1,6.77%
20,COc1ccc(Cn2nnnc2C(c2cc3ccc(OC)cc3[nH]c2=O)N2CCC(C)CC2)cc1 (stereo not given),-12.1%
21,Cc1ccc(S(=O)(=O)N(CC(=O)Nc2ccccc2-c2ccccc2)c2ccc(C)cc2C)cc1,-4.21%
22,CCS(=O)(=O)c1ccc(NC(=O)c2ccccc2Cl)c(O)c1,-5.15%
23,CCn1c(CCn2c3ccccc3c3ccccc32)n[nH]c1=S,-5.11%
24,CC(=O)NC(Cc1ccc(F)c(F)c1)C(=O)NC1CCN(c2c(Cc3ccccc3)c(C)nc3ncnn23)CC1 (stereo not given),-2.55%
25,O=C(Nc1cc(F)ccc1F)C1CCCN(c2ncnc3c2nc2n3CCCCC2)C1 (stereo not given),-3.11%
26,CCN(CC)S(=O)(=O)c1ccc(NC(=O)Cc2cccs2)cc1,-7.71%
27,Oc1ccc(/C=N/Nc2ccccc2)cc1,8.18%

row,Compound,"activity change, negative = inhibition"
1,COc1ccc(-c2cc(C(F)(F)F)c3c(n2)sc2c(O)cc(=O)[nH]c23)c(OC)c1,2.95%
2,CC(C)c1cccc(C(C)C)c1OC(=O)[C@H]1OC(C(C)(C)C)=C[C@@H]1c1ccccc1,8.97%
3,COC(=O)CN1C(=O)C(O)=C(C(C)=O)C1c1ccc([N+](=O)[O-])cc1 (stereo not given),-2.84%
4,Cc1c(N2C(=O)c3cccc4cccc(c34)C2=O)c(=O)n(-c2ccccc2)n1C,-4.07%
5,CCCc1c(O)nc(SC2CC(=O)N(c3ccc(OC)cc3)C2=O)[nH]c1=O (stereo not given),7.76%
6,CC(C)CNC(=S)NC1CCCC1,14.6%
7,COc1cc(SC)ccc1C(=O)Nc1cc(C)ccn1,9.39%
8,COc1cc2cc(C(c3nnnn3Cc3ccc(F)cc3)N3CCCCCC3)c(=O)[nH]c2cc1OC (stereo not given),24.9%
9,O=C(O)C1CCCCN1S(=O)(=O)c1ccc(Cl)s1 (stereo not given),8.83%
10,O=S(=O)(NC1CCCC1)c1cc(F)ccc1F,-12.1%
11,Cc1cc(=O)oc2cc(OCC(=O)OCC(=O)N3CCc4ccccc43)ccc12,-9.69%
12,CCc1nc2nc(C)c(NS(=O)(=O)c3ccc(Cl)s3)c(=O)n2[nH]1,-0.224%
13,Cc1ccc(=O)n(-c2ccccc2)c1,13.6%
14,COc1ccc(Cc2nnc(NS(=O)(=O)c3ccc(Cl)cc3)s2)cc1OC,-1.52%
15,COc1ccc(Cl)cc1S(=O)(=O)Nc1noc2ccccc12,19.9%
16,CC(C)(CO)[C@@H](O)C(=O)NCCC(=O)O,1.6%
17,COc1cc(C(=O)NCCOC(=O)c2cccc(N(C)C)c2)cc(OC)c1OC,-6.73%
18,N#Cc1c(N)nc2c(c1-c1ccncc1)CCCCC2,-1.17%
19,Cc1ccccc1-n1c(SCC(=O)N2CCOCC2)nc(O)c(Cc2ccccc2)c1=O,-10.1%
20,CN(Cc1ccccc1)C(=O)N1CCOCC1,1.22%
21,Cc1cc(C)n2nc(SC(C)C(=O)N3CC(C)OC(C)C3)nc2n1 (stereo not given),1.03%
22,COc1ccc(OC)c(NC(=O)c2cccnc2)c1,-6.8%
23,CN1CCN(c2ccc(S(=O)(=O)N3CCCCC3)cc2NC(=O)c2cccc([N+](=O)[O-])c2)CC1,4.22%
24,O=C(O)c1ccc(N/N=C/c2ccc(-c3ccccc3)cc2)cc1,-0.556%
25,O=C(O)c1ccc(NS(=O)(=O)c2cc(C(=O)O)ccc2Br)cc1,1.32%
26,Cc1ccnc(NS(=O)(=O)c2ccc(NS(=O)(=O)c3ccccc3)cc2)n1,-9.57%
27,Brc1ccc(NC2=Nc3ccccc3CC2)cc1,-1.59%

row,Compound,"activity change, negative = inhibition"
1,C[C@@H]1O[C@@H](Oc2c(-c3ccc(O)c(O)c3)oc3cc(O)cc(O)c3c2=O)[C@H](O)[C@H](O)[C@H]1O,13.4%
2,C[C@H](NC(=O)c1nc[nH]c1C(=O)NCc1ccc(CNC(=O)OC(C)(C)C)cc1)c1ccccc1,-13%
3,CC(C)(C)OC(=O)[C@H](Cc1ccccc1)NC(=O)c1nc[nH]c1C(=O)NC1CCN(C(=O)OC(C)(C)C)CC1,16%
4,Cn1cc(CN2CCC(CO)(CCCc3ccccc3)CC2)c(-c2ccccc2)n1,9.02%
5,O=C(CCc1ccccc1)N1CCN(Cc2ccc(F)cc2Cl)CC1,14.4%
6,CCCn1c(N)c(C(=O)CSc2nc(C)cs2)c(=O)n(C)c1=O,23.1%
7,O=C(Nc1ccccc1OC(F)F)c1oc2ccccc2c1COc1ccccc1,-3.7%
8,O=C(O)CC(NCc1ccco1)C(=O)OCCc1ccccc1 (stereo not given),3.97%
9,CC(/C=N/NC(=O)c1nnn(-c2nonc2N)c1C(C)C)=C\c1ccccc1,0.692%
10,CCn1c(SCC(=O)Nc2ccc(OC)cc2)nc2c1c(=O)n(C)c(=O)n2C,0.126%
11,CCOc1ccc(NC(C(=O)Nc2cccc(C(C)=O)c2)c2ccccc2)cc1 (stereo not given),-17.9%
12,CN1CCN(CCC(=O)Nc2ccc(OCc3ccccc3)cc2)CC1,15.1%
13,CC(C)(C)NC(=O)NC(=O)CSc1ccc(S(=O)(=O)N2CCOCC2)cn1,11.8%
14,CN(c1ccccc1C(=O)Nc1ccc(S(=O)(=O)N2CCOCC2)cc1)S(C)(=O)=O,2.22%
15,Cc1nc(SCc2nc3ccccc3[nH]2)c2oc3ccccc3c2n1,-22.7%
16,O=c1/c(=C/c2ccc(O)c([N+](=O)[O-])c2)sc2nc3ccccc3n12,-4.54%
17,COc1ccc([N+](=O)[O-])cc1/C=N/NC(=O)Cc1ccccc1,7.51%
18,CC(SCC(=O)Nc1ccc(F)cc1)c1nc2ccccc2c(=O)[nH]1 (stereo not given),6.97%
19,Cc1nc2c(=O)n(-c3cccc(C(F)(F)F)c3)nc(C)c2s1,-8.93%
20,CCN1CCCC1CNCc1cccc(OC)c1OCc1ccc(F)cc1 (stereo not given),-0.034%
21,CCN1CCCC1CNC(=O)C(=O)NC(C)C (stereo not given),14.5%
22,O=C(O)c1sccc1OCc1ccccc1,9.78%
23,CCOc1ccc(Br)cc1CNCCN1CCOCC1,-3.4%
24,O=C(CCC1CCCCC1)NCCN1CCOCC1,-15%

# From PubChem BioAssay AID504843 (Broad Institute, 2011)
